# In paper PMC8769072, “Proteome‐scale mapping of binding sites in the unstructured regions of the human proteome” (Molecular Systems Biology, 2022):
# NEDD4 890-928, P46934, sequence (P46934 890-928): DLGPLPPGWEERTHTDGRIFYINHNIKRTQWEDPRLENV
# YAP1 169-207, P46937, sequence (P46937 169-207): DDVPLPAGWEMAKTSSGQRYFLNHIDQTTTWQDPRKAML
binder,measurement,setting,value
"WTDLASIFGSNKDLMG [NLRP2, Q9NX02]",selected by phage display,"MAP1LC3A 2-121, Q9H492",confidence 3 (active)
"TAPPPYSPSPNPYQTA [FAM168A, Q92567]",selected by phage display,"NEDD4 890-928, P46934",confidence 3 (active)
"ATTHYHTYLPPPYPGS [RUNX2, Q13950]",selected by phage display,"NEDD4 890-928, P46934",confidence 2 (active)
"HLGEWGHLDPAEENLK [ZSCAN18, Q8TBC5]",selected by phage display,"MAP1LC3A 2-121, Q9H492",confidence 2 (active)
"EYEIIETIGNGAYGVV [MAPK7, Q13164]",selected by phage display,"MAP1LC3B 2-119, Q9GZQ8",confidence 2 (active)
"RLSISLPSYESLTGLD [TMEM51, Q9NW97]",selected by phage display,"NEDD4 890-928, P46934",confidence 2 (active)
"ASERPPTYAELVPRVP [SH2D3A, Q9BRG2]",selected by phage display,"NEDD4 890-928, P46934",confidence 3 (active)
"MARRYDELPHYPGIVD [MEIS3, Q99687]",selected by phage display,"NEDD4 890-928, P46934",confidence 3 (active)
"LEAEVDFTVIGDYHGS [EPB41L1, Q9H4G0]",selected by phage display,"MAP1LC3A 2-121, Q9H492",confidence 2 (active)
"FLPPYPPQEANRSITS [VPS37A, Q8NEZ2]",selected by phage display,"NEDD4 890-928, P46934",confidence 3 (active)
"APELWTELTGLAASSE [KIFC2, Q96AC6]",selected by phage display,"MAP1LC3A 2-121, Q9H492",confidence 3 (active)
"ASPQGEWTILELETQH [KIAA1107, Q9UPP5]",selected by phage display,"MAP1LC3A 2-121, Q9H492",confidence 3 (active)
"QAVTHDNEWEMLSPQP [PRUNE2, Q8WUY3]",selected by phage display,"MAP1LC3B 2-119, Q9GZQ8",confidence 4 (active)
EPGWVVLDQPDAAAHL,selected by phage display,"MAP1LC3B 2-119, Q9GZQ8",confidence 4 (active)
"PHSHDWVWLGNEVELL [TMEM132B, Q14DG7]",selected by phage display,"MAP1LC3B 2-119, Q9GZQ8",confidence 2 (active)
"TSSSLAYPPPPSYPSP [EGR2, P11161]",selected by phage display,"NEDD4 890-928, P46934",confidence 3 (active)
"SLEPPSPFELLEPPTS [MAP1S, Q66K74]",selected by phage display,"MAP1LC3A 2-121, Q9H492",confidence 3 (active)
VDNRESSENWEIIRED,selected by phage display,"MAP1LC3B 2-119, Q9GZQ8",confidence 2 (active)
"DAGLGFVDLTDLTDHQ [PEG3, Q9GZU2]",selected by phage display,"MAP1LC3A 2-121, Q9H492",confidence 3 (active)
"DIGGFTLLDGKLVLLG [RASAL3, Q86YV0]",selected by phage display,"MAP1LC3B 2-119, Q9GZQ8",confidence 4 (active)
"PPAPLAHSDDYVHISL [TSC1, Q92574]",selected by phage display,"MAP1LC3B 2-119, Q9GZQ8",confidence 2 (active)
"DSWEIIEGLKIGQTNV [OSBPL6, Q9BZF3]",selected by phage display,"MAP1LC3B 2-119, Q9GZQ8",confidence 3 (active)
"ALPEPPPPYEFSASSA [N4BP3, O15049]",selected by phage display,"NEDD4 890-928, P46934",confidence 3 (active)
"AGHQLGLEADGHWGLL [ZNF469, Q96JG9]",selected by phage display,"MAP1LC3B 2-119, Q9GZQ8",confidence 3 (active)
"DQRLPPYPYSSPSLVL [CRTC2, Q53ET0]",selected by phage display,"NEDD4 890-928, P46934",confidence 4 (active)
same,selected by phage display,"YAP1 169-207, P46937",confidence 3 (active)
"QSNADALPPDYSVVRG [LYPD5, Q6UWN5]",selected by phage display,"NEDD4 890-928, P46934",confidence 2 (active)
"GSPPSYSEALLDQRPA [LDLRAD3, Q86YD5]",selected by phage display,"NEDD4 890-928, P46934",confidence 3 (active)
"EPWAQLEASDIHTAAA [WDR90, Q96KV7]",selected by phage display,"MAP1LC3A 2-121, Q9H492",confidence 3 (active)
same,selected by phage display,"MAP1LC3B 2-119, Q9GZQ8",confidence 4 (active)
"AVQVPESFEHLPPLPE [ATF7IP2, Q5U623]",selected by phage display,"MAP1LC3A 2-121, Q9H492",confidence 4 (active)
"HDEAWMVLKQVHDTNM [SV2A, Q7L0J3]",selected by phage display,"MAP1LC3B 2-119, Q9GZQ8",confidence 3 (active)
